Among the data in the supplement of paper PMC6555819 are PBM binding z-score values, retold here.

The assay concerns VDR:RXRa (NR concentration 270 nM, RXRa partner concentration 90 nM). Put plainly: PBM binding z-score (relative to random genomic background probes); higher = stronger binding; sequences stand for … in GC…GCGATTGACAGCGTAGAATGAAGG
On the procedure:
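Protein-binding microarray (Agilent 4x180K custom design, double-stranded 60-nt probes: 5' GC cap, 34-nt variable region, 24-nt constant primer region; full probe sequence given). Purified or IVT nuclear receptor:RXRα heterodimers (3:1 NR:RXRα, mostly 270:90 nM) or homodimers were incubated for 1 h in PBS with 2% milk and no ligand, then detected with Alexa488 antibodies. Fluorescence from o1-orientation probes (~5 replicates averaged) was converted to z-scores against 500 random hg19 background probes. Variable regions are seed direct-repeat (DR0–DR5) sites, all their single-nucleotide variants and half-site ablations.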
For the sequence GCTAGCAGGCCATATGGGTCACTCAATGACGGGC, the PBM binding z-score amounted to 0.951.

For TCTGCTAGGTCAACTATGGTCAGCTAATCTGCTA, the PBM binding z-score stood at 2.12.

For the sequence CCTGCTAGGTCACTGGTCAGCTAAAGCAGCTCGC, the PBM binding z-score came to 1.39.

The sequence CGAAATAGGTCAGAACAGGACAGTGAAGGATGAT yielded a PBM binding z-score of 1.71.

GCTCGGAAGACAAGGTCAGAGCTTTGTCCGTAGA gave a PBM binding z-score of 0.859.

In the case of TCCTATAGGTAATACAGGTGAAAGTCGGCATCTA, the PBM binding z-score turned out to be 0.718.

Sequence CCTGCTAGATCATGGTCAGCTAATCTACAGTATG showed a PBM binding z-score of -0.447.

For the sequence TCTTGTAGATCAACATGAGGTTAAGAAAGATCGA, the PBM binding z-score was 1.1.

Turning to TTTTGTAGATCAATAGAGGTTAAGAAAGTGCGCT, the PBM binding z-score is 2.09.

For TCTTCTAGGTCAACGATGGTCAGCTAATCTGCTA, the PBM binding z-score stood at 2.41.

CGAACGAGGGCATGAGTAGATAGCAAATGCCGAT: the PBM binding z-score was determined as 0.5.

Sequence CGAACGAGGGCATGAGTTGATAGCCAATGCCGAT returned a PBM binding z-score of 1.09.

ACTAGCACGCCAAGTTTGGGTCACTCAAACAAAG returned a PBM binding z-score of 0.247.

Regarding ATACCAAGGTAATCGTGAGGTCGTTGATACTAAC, the PBM binding z-score amounted to 3.1.

Consider CGTCCAAGGTCAAAGGGCAGTGAAGAGATGACGG, for which the PBM binding z-score was determined as 4.65.

Sequence TCTTGTAGATCAAGCAGGTTAAGAAGGCCTGAGT had a PBM binding z-score of 0.55.

In turn, GCTCGGAGGACAAGTTCAGAGCTTTGTCCGTAGA displayed a PBM binding z-score of 0.733.

As to AGAACGAGGGCACGCTGAGTTGAAAGCAGAGTAG, the PBM binding z-score is 2.29.

Regarding CGTCCAAGGTCAAAGGTCAGTGTAGAGATGACGG, the PBM binding z-score is 6.6.

The sequence TTACCAAGGTGTAAGGTCGTTGATGCACGCCTTG gave a PBM binding z-score of 1.08.

TCTATTAGTTGAAGGGCAACCAACGAGTCCGTTT yielded a PBM binding z-score of 1.11.

As to AATACTGGGTCACTAGGCCAGAGTAGGTACGAAT, the PBM binding z-score was 1.47.

Consider ACAGACTGGTGATGAAGGTAACTCAGGCTATCAT, for which the PBM binding z-score is -0.35.

For CCGACTGGGGCAAGGTTATCATAACGCACAGCCA, the PBM binding z-score amounted to 0.0882.

For the sequence ACAGACAGGTGAGTGAAGGTAACACAGCTGGACG, the PBM binding z-score is -0.0356.

On to CTACCATGGTGAACAAGGTCGTTGATTACTATTC, for which the PBM binding z-score amounted to 3.04.

As to CATCAAAGTTCAACTAAGGTAACGTAAAGCACGC, the PBM binding z-score is 4.98.

On to AATACACGGTCACTAGGCCAGAGTAGGTACGAAT, for which the PBM binding z-score was 0.248.

In turn, ACTTACGGGTCAACGAGGTAATAGCACGCGTATA displayed a PBM binding z-score of 6.51.

TCATATAGTTAAATGCTAGGTGAAAGTCCGATCT gave a PBM binding z-score of 0.952.

CAGCCTACGTCAGGGCCAGTATAGGAGGAACGTT came in with a PBM binding z-score of -0.587.

For the sequence CCTAGCAGGCCAGGGTAACTCAAGCATTTCGCTT, the PBM binding z-score was -0.743.

The sequence CAAACTAGGTCACGAAGGGTCAAAGTCGAATGAC registered a PBM binding z-score of 6.99.

The sequence TCAGACAGGTGCAGGTAACTCAGGTACGCAGTCG showed a PBM binding z-score of 0.362.

ATCTCTAGGTAAACATAGTTCAGTGAATGCAAAT registered a PBM binding z-score of 1.34.

In turn, TCTCGGAGGACACGAAGGCCAGAGCTTTCCAGAG returned a PBM binding z-score of -0.411.

Take CCTGCTAGGTCAATGGTTAGCTAAAGCAGCTCGC: the PBM binding z-score came to 0.802.

TCGAGTAGGTTAGAGGCATTCAGAATGGCGTCGA came in with a PBM binding z-score of -0.327.

CGAACTAGGTCATCGACAGGACAGTGAATAGTAA showed a PBM binding z-score of 2.57.

For CCTGCTAGGCCAATGGTCAGCTAAAGCAGCTCGC, the PBM binding z-score was -0.792.
